# Laboratory results published in PubChem BioAssay (NCI).
# About 79,000 compounds went through this panel and 15% of them were active in at least one assay; those are over-represented in the sample as a whole. Calls of active or inactive are those of the source. Rule as the data show it: active = growth inhibition above about 70%; inactive = the rest.
# Assay: NCI Yeast Anticancer Drug Screen. Data for the rad50 strain (AID 155);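 also: 0% = growth of vehicle-only cultures of the same strain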
# Details: S. cerevisiae rad50 strain growth inhibition; at 5.0 µM (retest, dose inferred, filed as 0.5); stronger effect = higher value
# How it was run: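 Cells are treated with compound, grown, and their growth is then scored against vehicle-only cultures of the same repair-deficient yeast strain.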
row,SMILES,growth inhibition
1,O=[N+]([O-])c1ccc(N2N=NC(CN3CCOCC3)C2N2CCOCC2)cc1 (stereo not drawn),5% (inactive)
2,FC(F)(F)c1ccccc1NC(=S)SCc1ccco1,1% (inactive)
3,O=C(c1ccc(Cl)cc1)C1N=NCC1c1ccccc1 (stereo not drawn),3% (inactive)
4,COc1cc(C2c3cc4c(cc3[C@@H](OCCN)[C@H]3COC(=O)C23)OCO4)cc(OC)c1O (stereo partly drawn),47% (inactive)
5,CC(C)(C)c1cc2c(c(C(C)(C)C)c1O)CC(=O)O2,-6% (inactive)
6,CCCCCCCCCCCCCCCCCCSSCCCCCCCCCCCCCCCCCC,1% (inactive)
7,c1ccc2c(c1)OCC(CNCCNCC1COc3ccccc3O1)O2 (stereo not drawn),51% (inactive)
8,CC(=O)C(C(C)=O)C1C=CC=CC=C1,-149% (inactive)
9,c1ccc2c(c1)ccc1c[n+]3c4ccccc4ccc3n12,62% (inactive)
10,CC(=O)C(=C(I)I)c1ccccc1,-20% (inactive)
11,O=C1c2ccccc2CN1Cc1ccc(Cl)c(Cl)c1,-1% (inactive)
12,CC1CC(N)=NC1C(=O)NCCC#N (stereo not drawn),20% (inactive)
13,CC(=O)CC(C)=NCCN=C(C)CC(C)=O.[Pd],-6% (inactive)
14,CCOc1ccccc1NC1=C(Cl)C(=O)c2ccccc2C1=O,99% (active)
15,CCN1C2=NCCN2S(=O)(=O)c2ccccc21,5% (inactive)
16,O=C(Cc1nc2ccccc2s1)C(=O)Nc1ccc(Cl)cc1,2% (inactive)
17,O=C(CCn1[nH]c(=O)c(Cl)c(Cl)c1=O)NNc1ccc([N+](=O)[O-])cc1[N+](=O)[O-],4% (inactive)
18,COc1cccc(C2c3cc4c(cc3OC(NNc3ccccc3)C2C)OCO4)c1OC (stereo not drawn),14% (inactive)
